A number with no mark means an inactive call. No rule for the calls is given here. Some results are limits rather than exact numbers.
Potency is read from the fitted curve at half-maximal effect.

The test deals with HIV-1 nucleocapsid protein NCp7 (binding to TG oligonucleotide). Briefly: HIV Nucleocapsid (AID 346).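 Also: potency is for inhibitors that block NC binding and lower polarization.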 As to conditions: HIV-1 NC / fluorescein-TGTGTGTG probe, fluorescence polarization. The procedure, abridged:
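HIV-1 NC (100 nM) binding to fluorescein-labelled ssDNA TG4xF (10 nM) in Hepes pH 7.5, 250mM NaCl, 1uM ZnCl2, TCEP and 2-mercaptoethanol; compounds pin-transferred, 1 hr room temperature, fluorescence polarization read on CCD imager.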
In general terms: Polarisation of emitted light reports the rotation of a fluorescent probe.
As to `Cc1ccccc1-c1nc(Nc2ccncc2)c2ccccc2n1`, the Potency was above 20 µM.

As to `COc1ccccc1-c1nc(NCc2cccs2)c2ccccc2n1`, the Potency is above 20 µM.

For the molecule `CN(C)Cc1ccccc1-c1cc(-n2ccnc2)ncn1`, the Potency is above 20 µM.

Regarding `O=c1cnc2cnc(Nc3ccccc3)nc2n1Cc1ccc(F)cc1`, the Potency was above 20 µM.

On to `COC(=O)N1CCC2(CC1)CCN(c1cccc(-c3ccccc3)c1)CC2`, for which the Potency is above 20 µM.

Regarding `CC(=O)N1CCC[C@@]2(CCN(C(=O)Nc3cccc(C#N)c3)C2)C1`, the Potency is above 20 µM.

`O=c1c(-c2ccc(F)c(F)c2)nc2cncnc2n1Cc1ccccc1`: the Potency was above 20 µM.

As for `COc1cccc(-c2cc(NCCc3c[nH]c4ccc(OC)cc34)ncn2)c1`, the Potency was above 20 µM.

With `O=C(c1ccncc1)N1CCC2(CC1)CN(C(c1ccccc1)c1ccccc1)C2`, the Potency is above 20 µM.

For `COCCn1c(=O)c(-c2cc(F)cc(F)c2)nc2cnc(OC)nc21`, the Potency is above 20 µM.

For `COCCNc1nc(-c2c(C)noc2C)nc2ccccc12`, the Potency was above 20 µM.

Take `O=C(c1csnn1)N1CCC2(CC1)CN(C(c1ccccc1)c1ccccc1)C2`: the Potency is above 20 µM.

`COc1cccc(Cn2c(=O)c(C)nc3cnc(OCc4ccccc4)nc32)c1`: the Potency is above 20 µM.

On to `CN1CCN(c2ccnc(-c3ccoc3)n2)CC1`, for which the Potency is above 20 µM.

On to `N#Cc1cccc(-c2cc(NCc3cccnc3)ncn2)c1`, for which the Potency was above 20 µM.

In the case of `CC(=O)NCCNc1nc(-c2ccccc2Cl)nc2ccccc12`, the Potency is above 20 µM.

For the origin of these results see PubChem BioAssay (NCATS).
